Measurements: PubChem BioAssay (Tox21)
Records with an inconclusive call do not appear. A call without a number means that no potency is given here. Active and inactive are the calls of the source. Calls come from the whole dose curve.

Assay: qHTS assay for small molecules that induce genotoxicity in human embryonic kidney cells expressing luciferase-tagged ATAD5 - cell viability (AID 651634); note: nearly all actives have a fitted effect of over 25% in size
Details: HEK293T ATAD5-luc cells viability, CellTiter-Fluor, 15.5 h; series mostly up to 83.3 µM
Outline: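 HEK293T cells carrying luciferase-tagged ATAD5, 2,000 cells/well, exposed to compound for 15.5 hr at 37C. Viability read as live-cell protease activity by CellTiter-Fluor fluorescence after 30 min at 37C.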

| Structure (SMILES) | Potency |
| --- | --- |
| NC(=O)c1ncn([C@@H]2O[C@H](CO)[C@@H](O)[C@H]2O)c1N | inactive |
| c1ccc(SCCSc2ccccc2)cc1 | inactive |
| CC(C)[N+](C)(C)CC(O)COc1cccc2ccccc12 (stereo not drawn) | inactive |
| CSc1nc(NC2CC2)nc(NC(C)(C)C)n1 | inactive |
| CC(O)CN(CCCN(C)C)CCCN(C)C (stereo not drawn) | inactive |
| COC[C@H](c1ccc(C(F)(F)F)cc1)N1CCN(C2(C)CCN(C(=O)c3c(C)ncnc3C)CC2)C[C@H]1C | inactive |
| OCCN1C[C@H](O)[C@@H](O)[C@H](O)[C@H]1CO | inactive |
| [O-][N+](=Nc1ccccc1)c1ccccc1 | inactive |
| O=[N+]([O-])c1ccc(Oc2ccc([N+](=O)[O-])cc2)cc1 | inactive |
| CC(C)c1cccc(O)c1 | inactive |
| CO | inactive |
| COc1cccc(Br)c1 | inactive |
| CCCCCCCCC=O | inactive |
| C=C(C)C(=O)NCCCN(C)C | inactive |
| CC(C)(O)C(=O)c1ccc(OCCO)cc1 | inactive |
| N#CCN(CC#N)CCN(CC#N)CC#N | inactive |
| CC/C=C\CCCCO | inactive |
| CCCCCCOC(=O)c1ccccc1O | inactive |
| CC(C)N1C(=O)c2ccccc2C1=O | inactive |
| COc1cc(O)cc(O)c1 | inactive |
| CC(C)c1cccc(C(C)C)c1N | inactive |
| CO[Si](OC)(OC)OC | inactive |
| CCCCOCC(C)OCC(C)O (stereo not drawn) | inactive |
| Cc1ccccc1C(=O)O | inactive |
| C=CCOc1nc(OCC=C)nc(OCC=C)n1 | inactive |
| Cn1ccc2cc3c(cc21)CCN3C(=O)Nc1cccnc1 | inactive |

Assay: qHTS assay for small molecule disruptors of the mitochondrial membrane potential - cell viability (AID 720634);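 note: human HepG2 liver cancer cells; nearly all actives have a fitted effect of over 20% in size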
Details: HepG2 viability, ATP luminescence (CellTiter-Glo), 1 h; series mostly up to 83.2 µM
Outline: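 HepG2 cells, 2,000 per well, attached overnight, then treated 1 hr at 37 C, 5% CO2. Viability read as ATP by CellTiter-Glo luminescence after 30 min at room temperature. Read in the same wells as the m-MPI membrane-potential dye assay.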

| Structure (SMILES) | Potency |
| --- | --- |
| NC(=O)c1ncn([C@@H]2O[C@H](CO)[C@@H](O)[C@H]2O)c1N | inactive |
| c1ccc(SCCSc2ccccc2)cc1 | inactive |
| CC(C)[N+](C)(C)CC(O)COc1cccc2ccccc12 (stereo not drawn) | inactive |
| CSc1nc(NC2CC2)nc(NC(C)(C)C)n1 | inactive |
| CC(O)CN(CCCN(C)C)CCCN(C)C (stereo not drawn) | inactive |
| COC[C@H](c1ccc(C(F)(F)F)cc1)N1CCN(C2(C)CCN(C(=O)c3c(C)ncnc3C)CC2)C[C@H]1C | inactive |
| OCCN1C[C@H](O)[C@@H](O)[C@H](O)[C@H]1CO | inactive |
| [O-][N+](=Nc1ccccc1)c1ccccc1 | inactive |
| O=[N+]([O-])c1ccc(Oc2ccc([N+](=O)[O-])cc2)cc1 | inactive |
| OCC(O)[C@@H](O)[C@H](O)[C@H](O)CO[C@H]1O[C@H](CO)[C@@H](O)[C@H](O)[C@H]1O (stereo partly drawn) | inactive |
| CC(C)c1cccc(O)c1 | inactive |
| COc1cccc(Br)c1 | inactive |
| CCc1cc(S(=O)(=O)O)c2cc(C(C)C)cccc1-2 | inactive |
| CCCCCCCCC=O | inactive |
| C=C(C)C(=O)NCCCN(C)C | inactive |
| CC(C)(O)C(=O)c1ccc(OCCO)cc1 | inactive |

| Structure (SMILES) | Potency |
| --- | --- |
| N#CCN(CC#N)CCN(CC#N)CC#N | inactive |
| CC/C=C\CCCCO | inactive |
| COc1cccc(OC)c1 | inactive |
| CCCCCCOC(=O)c1ccccc1O | inactive |
| CC(C)N1C(=O)c2ccccc2C1=O | inactive |
| O=[N+]([O-])c1ccc(CCO)cc1 | inactive |
| COc1cc(O)cc(O)c1 | inactive |
| O=C(O)CCNC(=O)c1ccc(N=Nc2ccc(O)c(C(=O)O)c2)cc1 | inactive |
| CC(C)c1cccc(C(C)C)c1N | inactive |
| CO[Si](OC)(OC)OC | inactive |
| NS(=O)(=O)c1cc2c(cc1Cl)NC(CSCc1ccccc1)=NS2(=O)=O | inactive |
| CCCCOCC(C)OCC(C)O (stereo not drawn) | inactive |
| Cc1ccccc1C(=O)O | inactive |
| CCCCCCCCCCCCCCCCCCOCC(O)CO (stereo not drawn) | inactive |
| C=CCOc1nc(OCC=C)nc(OCC=C)n1 | inactive |
| Cn1ccc2cc3c(cc21)CCN3C(=O)Nc1cccnc1 | inactive |
